DENV2 CPE = protects cells from dengue virus 2 cytopathic effect; DENV2-infected cells, cytopathic effect rescue, plate reader; CPE inhibition, % at 9.99 µM; 350,000 tested, 1.7% active; AID 651640; in the data active means CPE inhibition above about 20%, passing the limit was not always enough; inconclusive means no clear call, values can overlap the other calls; tested in BHK-21 cells;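 further: 0% = median of neutral control wells and 100% = median of positive control wells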
N-glyco inh = N-linked glycosylation inhibition; 360,000 tested, 0.23% active; AID 588692; D54 ERlucT glycosylation luciferase reporter, 24 h; percent of 100 nM tunicamycin response; reporter increase, % at 12.5 µM;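 active means mean luciferase reporter signal, scaled so untreated is 0 and the glycosylation-blocking control 100, at or above a set limit in every replicate; inconclusive means mean reaches the limit but not every replicate does; inactive means mean below the limit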;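 further: luciferase carries N-glycosylation sites so blocking glycosylation raises the light; 0% = median of neutral control wells and 100% = median of 100 nM tunicamycin wells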
Rtt109 Vps75 = blocks Candida albicans Rtt109/Vps75 acetyltransferase activity | Q5AAJ8 | purified Rtt109/Vps75, ThioGlo CoA-SH fluorescence, 4 h | inhibition, % at 34.9 µM | 330,000 tested, 0.16% active;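 active means inhibition of at least 50% in every replicate; inconclusive means best replicate reaches 50% inhibition but some replicates fall short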
Target sequence (Q5AAJ8 whole entry, looked up): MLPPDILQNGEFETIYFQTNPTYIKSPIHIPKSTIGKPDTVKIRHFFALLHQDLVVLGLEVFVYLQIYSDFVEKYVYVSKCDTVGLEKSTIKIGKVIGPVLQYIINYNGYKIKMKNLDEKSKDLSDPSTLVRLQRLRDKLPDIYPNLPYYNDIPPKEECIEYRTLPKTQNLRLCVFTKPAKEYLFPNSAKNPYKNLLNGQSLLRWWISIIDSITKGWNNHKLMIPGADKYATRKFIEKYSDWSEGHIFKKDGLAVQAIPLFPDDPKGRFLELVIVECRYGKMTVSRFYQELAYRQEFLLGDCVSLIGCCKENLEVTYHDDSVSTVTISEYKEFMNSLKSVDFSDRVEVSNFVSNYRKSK
PglD DTNB = PglD (C. jejuni) enzyme inhibition. inhibition, % at 12.5 µM. 360,000 tested, 0.098% active. purified PglD enzyme, DTNB colorimetric CoA detection; in the data active means inhibition above about 16%, passing the limit was not always enough; inconclusive means no clear call, values can overlap the other calls
An asterisk follows results filed as active; u = inconclusive; x = not tested or not shown. The entries come from a sample that favours hits as a whole.

SMILES | DENV2 CPE | N-glyco inh | Rtt109 Vps75 | PglD DTNB
C[C@H]1CN([C@@H](C)CO)C(=O)c2cccc(NC(=O)Nc3ccc4c(c3)OCO4)c2O[C@H]1CN(C)Cc1ccc2c(c1)OCO2 | 27* | x | x | -1
COCC#Cc1ccc([C@@H]2[C@@H](CO)N3CCCCN(S(=O)(=O)c4ccccc4F)C[C@@H]23)cc1 | 21* | x | x | -4
COc1ccccc1C(=O)N1C[C@H]2[C@@H](c3ccccc31)[C@H](CO)N2C(=O)Nc1ccccc1 | -8 | x | x | 0
CCCNC(=O)N1CC2(C1)CN(C(=O)Nc1ccc(F)cc1)[C@@H](CO)c1[nH]c3cc(OC)ccc3c12 | 8 | x | x | x
NC(c1csc(Nc2cc(Oc3ccccc3)ncn2)n1)C1CCCCC1 (stereo not drawn) | 8 | -6 | x | 0
O=C(c1ccc(Cl)cc1)N1CCc2c([nH]c3ccccc23)C1C(F)(F)F (stereo not drawn) | 26* | 5 | 3 | 8
COCCNC(=O)[C@H]1[C@H](CO)[C@H]2Cn3c(cccc3=O)[C@@H]1N2Cc1cc(F)ccc1F | 40* | x | x | -8
COC(=O)[C@@H](NC(=O)CN=[N+]=[N-])c1ccccc1 | -5 | x | x | x
CC(C)NC(=O)N(C)C[C@@H]1Oc2c(NC(=O)CCCCCC(=O)Nc3ccccc3N)cccc2C(=O)N([C@H](C)CO)C[C@H]1C | 9 | x | x | x
COc1cc(/C=C(\CC(=O)O)c2nc3ccccc3s2)ccc1OCC(=O)Nc1ccccc1F | -4 | 1 | 1 | -1
CNC[C@@H]1Oc2cc(C#CCOC)ccc2S(=O)(=O)N([C@@H](C)CO)C[C@H]1C | -6 | x | x | -2
O=c1oc(-c2ccccc2)cc2ccccc12 | -9 | 1 | x | 10
COc1ccc2[nH]c(=O)c(CN(Cc3nnnn3Cc3ccccc3)CC3CCCO3)cc2c1 (stereo not drawn) | x | 2 | 53* | 0
C[C@@H]1CN([C@@H](C)CO)C(=O)c2cc(NS(=O)(=O)c3cccs3)ccc2O[C@@H](C)CCCCO[C@@H]1CN(C)S(=O)(=O)c1ccccc1 | -9 | x | x | -4
CCC(=O)NC[C@@H]1N[C@@H](CO)[C@H]1c1ccc(-c2cccc(C#N)c2)cc1 | 2 | x | x | 2
CCC(=O)N1C[C@@H](O)COC[C@H]2O[C@H](CC(=O)NCc3ccc(Oc4ccccc4)cc3)CC[C@@H]21 | 1 | x | x | 1
O=C(C[C@H]1CC[C@H]2[C@@H](COC[C@H](O)CN2C(=O)c2cnccn2)O1)NCc1ccc(F)cc1 | 2 | x | x | -2
Cc1ncc[nH]1 | 57* | 0 | -2 | -1
COc1ccc(CN(C)c2ncnc3sccc23)c(OC)c1OC | 0 | 30* | -8 | 1
C[C@@H]1CCCCO[C@@H](CN(C)S(=O)(=O)c2ccccc2)[C@@H](C)CN([C@@H](C)CO)C(=O)c2cc(NC(=O)NC3CCCCC3)ccc2O1 | -6 | x | x | -1
O=C(Nc1ccc2c(c1)OCO2)N[C@H]1CC[C@H](CC(=O)N2CCN(c3ccccc3)CC2)O[C@@H]1CO | -6 | x | x | 3
Cc1ccc(Nc2nc(N)nc(CN3CCN(Cc4ccc5c(c4)OCO5)CC3)n2)cc1Cl | x | 1 | -14 | -2
CC(C)C[C@@H](CN1CCC[C@@H]1CN1C(=S)NC[C@@H]1Cc1ccc(O)cc1)N1C[C@H](Cc2ccc(O)cc2)N(CC2CCCCCC2)C1=S | -6 | -3 | x | 1
COc1ccc(CN(C)C[C@@H]2Oc3ccc(NC(=O)CCN4CCOCC4)cc3C(=O)N([C@@H](C)CO)C[C@H]2C)cc1 | 21* | x | x | 4
COc1ccc(-c2oc3ccc(-c4cc(OC)c(OC)c(OC)c4)cc3c2-c2ccc(OC)nc2)cc1 | 80* | -3 | -2 | 0
SMILES | DENV2 CPE | N-glyco inh | Rtt109 Vps75 | PglD DTNB
O=[N+]([O-])c1cc(S(=O)(=O)C(F)(F)F)ccc1Sc1nc2ccccc2[nH]1 | x | 68* | 13 | x
C[C@H]1CCCCO[C@H](CN(C)C(=O)CCCN(C)C)[C@@H](C)CN([C@@H](C)CO)C(=O)c2cc(NS(=O)(=O)c3ccc(F)cc3)ccc2O1 | 56* | x | x | 0
CO[C@H]1CN(C)C(=O)c2cc(NC(=O)C3CCOCC3)ccc2OC[C@H](C)N(Cc2cccnc2)C[C@H]1C | x | x | x | -1
COc1ccc(S(=O)(=O)N(C)C[C@@H]2OCCCC[C@H](C)Oc3ccc(NC(=O)CCCN(C)C)cc3C(=O)N([C@@H](C)CO)C[C@H]2C)cc1 | 4 | x | x | -6
C[C@H](CO)N1C[C@H](C)[C@H](CN(C)S(=O)(=O)c2ccccc2)OCCCC[C@H](C)Oc2ccc(NC(=O)CCCN(C)C)cc2C1=O | -4 | x | x | -1
COc1ccc(NC(=O)N(C)C[C@H]2Oc3ccc(NS(=O)(=O)c4cn(C)cn4)cc3C(=O)N([C@@H](C)CO)C[C@H]2C)cc1 | 11 | x | x | 0
CCCNC(=O)Nc1ccc2c(c1)C(=O)N(C)C[C@H](OC)[C@H](C)CN(Cc1cccnc1)[C@H](C)CO2 | -1 | x | x | 0
CCC(=O)N1CC2(CN(Cc3ccc(F)cc3)C2)c2c(n(C)c3cc(OC)ccc23)[C@@H]1CO | 21* | x | x | x
CCCNC(=O)N1CC2(C1)CN(C(=O)CCC)[C@@H](CO)c1[nH]c3cc(OC)ccc3c12 | 22* | x | x | x
O=C(Nc1ccc(F)cc1F)c1c(C(F)(F)F)ccnc1Oc1ccccc1 | 5 | 2 | x | 4
COc1ccc(S(=O)(=O)N(C)C[C@@H]2Oc3c(NC(=O)C4CCCCC4)cccc3C(=O)N([C@H](C)CO)C[C@@H]2C)cc1 | 20* | x | x | -1
CCOC(=O)C1=C(C)N(C[C@@H]2CC[C@@H](Cc3ccc4cc(OC)ccc4c3)O2)C(=O)NC1c1ccccc1 (stereo partly drawn) | 49* | -4 | 0 | 3
CO[C@H]1CC[C@@H]2CCOc3ccc(C#N)cc3C(=O)N(C)C[C@@H](C)C(=O)N(C)C[C@@H]1O2 | -1 | x | x | -6
C[C@@H]1CN([C@@H](C)CO)C(=O)c2cccc(NS(=O)(=O)c3cn(C)cn3)c2O[C@@H]1CN(C)C | 5 | x | x | -1
CC(C)CC#Cc1ccc2c(c1)O[C@@H](CN(C)Cc1cccnc1)[C@@H](C)CN([C@H](C)CO)S2(=O)=O | 9 | x | x | -1
COc1ccc(C(N)c2csc(Nc3cc(Oc4ccccc4)ncn3)n2)cc1 (stereo not drawn) | 53* | -8 | x | 7
COCC(=O)N1C[C@H](C)[C@@H](OC)CN(C)C(=O)c2cc(NC(=O)c3cnccn3)ccc2OC[C@H]1C | -4 | x | x | 1
C[C@H]1CCCCO[C@H](CN(C)Cc2ccc(C(F)(F)F)cc2)[C@@H](C)CN([C@@H](C)CO)C(=O)c2cc(NC(=O)Nc3cccc4ccccc34)ccc2O1 | -18 | x | x | 4
CN1C(c2ccccc2)CCOS1(=O)=O (stereo not drawn) | 47* | 2 | -5 | 0
O=C(C[C@H]1CC[C@H]2[C@@H](COC[C@H](O)CN2Cc2ccccc2F)O1)N1CCc2ccccc2C1 | 28* | x | x | -1
COCC(=O)NC[C@@H]1[C@@H](c2ccc(C3=CCCC3)cc2)[C@@H](CO)N1C(=O)C1CC1 | 25* | x | x | 3

Screening results (PubChem)
